Inconclusive results are not listed. Calls of active or inactive are those of the source. Unless noted, the call rests on the fitted dose curve; in most records, active means well fitted curve in the direction sought with a large enough effect in the repeat runs; inconclusive means weak or mixed curves; inactive means no such curve, though single readings can be large; an effect the other way counts as inactive or inconclusive.
Tests used:
[1] = qHTS assay to identify small molecule antagonists of the TGF-beta/Smad signaling pathway - cell viability counter screen (AID 1346824); further: nearly all actives have a fitted effect of over 50% in size
Method in brief: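 SBE-bla HEK 293T cells were plated overnight at 37 C, then given compounds in DMSO plus TGF-beta1 (added as 0.25 ng/mL solution) for 5 hr. After the bla read, CellTiter-Glo was added to the same wells and luminescence read after 30 min at room temperature.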

[2] = qHTS assay to identify small molecule agonists of the TGF-beta/Smad signaling pathway - cell viability counter screen (AID 1346829); further: top concentration of the series differs between compounds; nearly all actives have a fitted effect of over 45% in size
Method in brief: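 CellTiter-Glo luminescence readout; SBE-bla HEK 293T cells, overnight plating, compound 5 hr at 37 C/5% CO2, then bla substrate 2 hr RT, then CellTiter-Glo 30 min RT.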

[3] = qHTS assay to identify small molecule agonists of the TGF-beta/Smad signaling pathway (AID 1346859; active means well fitted activation curve with a large enough effect in the signal ratio in the repeat runs, not every such curve was filed as active; the % refers to the signal ratio; further: series mostly up to about 77 µM)
Method in brief: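 Each well held 4,000 SBE-bla HEK 293T cells incubated overnight before compound addition; 5 hr later the cleavable FRET substrate went on for 2 hr at room temperature, and fluorescence was read at two emissions.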

[4] = molecular target: Thyrotropin-releasing hormone receptor (Homo sapiens) (UniProt P34981); test: qHTS assay to identify small molecule antagonists of the thyrotropin-releasing hormone receptor (TRHR) signaling pathway (AID 1346877; active means well fitted inhibition curve with a large enough effect in the repeat runs, not every such curve was filed as active; further: series mostly up to about 51 µM)
Method in brief: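 HEK293/TRHR cells, 18 h, 37 °C; Ca2+ dye 2 h; cpd 5 min RT; TRH 1 nM final; fluorescence read 3 min, 1 s intervals; 15 concs, triplicate.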

[5] = molecular target: Thyrotropin-releasing hormone receptor (Homo sapiens) (UniProt P34981); test: qHTS assay to identify small molecule agonists of the thyrotropin-releasing hormone receptor (TRHR) signaling pathway (AID 1346891; calls by dose curve; further: series mostly up to about 58 µM)
Method in brief: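 Screening of agonists relied on calcium signalling in HEK293 cells expressing human TRHR: dye loading 2 h at 37 °C preceded compound addition and a 3-min fluorescence time course.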

[6] = Human pregnane X receptor (PXR) small molecule agonists, qHTS cell viability counter screen (AID 1346977); further: nearly all actives have a fitted effect of over 50% in size
Method in brief: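 Tox21 qHTS format; PXR-Luc HepG2, 2,000/well, charcoal-stripped FBS 5%. Cpd exposure 24hr. Read: CellTiter-Fluor fluorescence, multiplexed with luciferase.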

[7] = Caspase-3/7 induction in HepG2 cells by small molecules, qHTS assay (AID 1346978); further: nearly all actives have a fitted effect of over 15% in size
Method in brief: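 Wild-type HepG2 cells (2,000/well) were settled 5 h at 37 C, 5% CO2, then exposed to compounds in DMSO for 17 h. Caspase-3/7 activity was read by luminescence 30 min after adding Caspase-Glo 3/7 reagent at room temperature.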

[8] = Caspase-3/7 induction in CHO-K1 cells by small molecules, qHTS cell viability counter screen (AID 1346979); further: nearly all actives have a fitted effect of over 35% in size
Method in brief: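 CellTiter-Fluor viability check, qHTS format: wild-type CHO-K1, 16hr compound treatment, 1hr reagent incubation, fluorescence read.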

[9] = Caspase-3/7 induction in HepG2 cells by small molecules, qHTS cell viability counter screen (AID 1346981); further: series mostly up to about 92 µM; nearly all actives have a fitted effect of over 30% in size
Method in brief: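 Fluorescence read-out of live-cell protease activity (CellTiter-Fluor) after 1 hr with reagent. This was measured in the same wells as the caspase-3/7 luminescence, on HepG2 cells exposed to DMSO-dissolved compounds for 16 hr at 37 C.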

[10] = molecular target: Cytochrome P450 2D6 (Homo sapiens) (UniProt P10635); test: Cytochrome P450 Family 2 Subfamily D Member 6 (CYP2D6) small molecule antagonists: luciferase reporter qHTS assay (AID 1671196); further: series mostly up to about 120 µM; nearly all actives have a fitted effect of over 50% in size
Method in brief: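 Luminogenic proluciferin substrate, CYP2D6 enzyme; 10 min RT preincubation with compound, NADPH regeneration system added, 1 h RT. Stop/detection reagent, 20 min RT, luminescence read (RLU). Signal proportional to CYP activity.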

[11] = molecular target: Cytochrome P450 1A2 (Homo sapiens) (UniProt P05177); test: Cytochrome P450 Family 1 Subfamily A Member 2 (CYP1A2) small molecule antagonists: luciferase reporter qHTS assay (AID 1671199); further: nearly all actives have a fitted effect of over 50% in size; further: potency means the concentration at half of the fitted maximal effect; on activity change, negative = inhibition: series mostly up to about 120 µM
Method in brief: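 Luminescence readout (relative luminescence units) after luciferin detection reagent, 20 min RT. Preceded by 1 h room-temperature CYP1A2 reaction with NADPH regeneration solution following 10 min compound preincubation with enzyme and proluciferin substrate. Furafylline positive control.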

[12] = molecular target: Voltage-gated inwardly rectifying potassium channel KCNH2 (Homo sapiens) (UniProt Q12809); test: Human Ether-a-go-go-Related Gene (hERG) channel small molecule antagonists: fluorescence cell-based qHTS assay (AID 1671200)
Method in brief: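 Kinetic two-minute fluorescence traces, sampled at 1 s, were collected following thallium stimulus of U2OS cells (1000 per well) that had been cultured overnight at 37 C and loaded with FluxOR II.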

[13] = molecular target: Cytochrome P450 3A4 (Homo sapiens) (UniProt P08684); test: Cytochrome P450 Family 3 Subfamily A Member 4 (CYP3A4) small molecule antagonists: luciferase reporter qHTS assay (AID 1671201)
Method in brief: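 Proluciferin-to-luciferin conversion by CYP3A4, NADPH-regenerated, 1 h RT; luminescence read as RLU. Ketoconazole as control.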

[14] = Caspase-3/7 induction in CHO-K1 cells by small molecules, qHTS assay (AID 1346980); further: nearly all actives have a fitted effect of over 15% in size
Method in brief: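 Wild-type cells were seeded at 1,500 per well and settled 5 hr at 37 C, 5% CO2, then exposed to DMSO-dissolved compounds for 17 hr. Caspase-Glo 3/7 reagent was added, and luminescence was read after 30min at room temperature.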

[15] = molecular target: Nuclear receptor subfamily 1 group I member 2 (Rattus norvegicus) (UniProt Q9R1A7); test: Rat pregnane X receptor (rPXR) activation by small molecules, qHTS assay (AID 1346983); conditions: rPXR luciferase reporter cells, One-Glo luminescence, 24 h; hits give high values; further: nearly all actives have a fitted effect of over 20% in size
Method in brief: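 Cell-based rPXR luciferase reporter assay, 2,000 cells per well, rested 5hr at 37 C before compound addition in DMSO, then 24 hr at 37 C. One-Glo reagent was added and luminescence read after 30 min at room temperature.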

[16] = molecular target: Cytochrome P450 2C19 (Homo sapiens) (UniProt P33261); test: Cytochrome P450 Family 2 Subfamily C Member 19 (CYP2C19) small molecule antagonists: luciferase reporter qHTS assay (AID 1671197); further: nearly all actives have a fitted effect of over 65% in size; further: potency means the concentration at half of the fitted maximal effect; on activity change, negative = inhibition: series mostly up to about 120 µM
Method in brief: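 Enzyme-substrate mix with proluciferin substrate (P450-Glo CYP2C19 system) preincubated with compounds 10 min at room temperature; NADPH regeneration solution added, 37C for 1 h; detection reagent stops reaction, luminescence read after 20 min. Ketoconazole positive control.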

[17] = molecular target: Nuclear receptor subfamily 1 group I member 2 (Homo sapiens) (UniProt O75469); test: Human pregnane X receptor (PXR) small molecule agonists, qHTS assay (AID 1346982); further: nearly all actives have a fitted effect of over 35% in size
Method in brief: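 HepG2 PXR-Luc reporter line, 5% charcoal-stripped FBS; 5 hr pre-incubation, compound (DMSO) 24 hr at 37 C/5% CO2; ONE-Glo 30 min RT; luminescence read-out.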

[18] = molecular target: Cytochrome P450 2C9 (Homo sapiens) (UniProt P11712); test: Cytochrome P450 Family 2 Subfamily C Member 9 (CYP2C9) small molecule antagonists: luciferase reporter qHTS assay (AID 1671198)
Method in brief: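 CYP2C9 activity was measured with a P450-Glo proluciferin substrate. Enzyme–substrate mix was held with compound for 10 min at room temperature, then NADPH regeneration solution was added for 1 h at 37C. Luciferin product was read as luminescence.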
On the % scale 0 is the no-effect control and ±100 the full control effect.

Sequence of Thyrotropin-releasing hormone receptor (Homo sapiens) (P34981 whole entry, looked up): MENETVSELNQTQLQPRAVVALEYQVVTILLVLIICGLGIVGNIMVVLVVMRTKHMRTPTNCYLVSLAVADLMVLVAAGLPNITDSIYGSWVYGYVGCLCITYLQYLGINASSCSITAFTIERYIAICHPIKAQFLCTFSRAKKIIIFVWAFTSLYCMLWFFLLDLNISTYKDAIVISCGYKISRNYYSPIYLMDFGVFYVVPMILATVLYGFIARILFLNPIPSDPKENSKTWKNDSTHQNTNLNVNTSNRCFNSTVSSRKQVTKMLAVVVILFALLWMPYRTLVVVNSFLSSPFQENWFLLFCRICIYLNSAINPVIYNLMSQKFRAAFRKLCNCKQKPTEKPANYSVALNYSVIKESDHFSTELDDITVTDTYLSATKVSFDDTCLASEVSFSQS
Sequence of Cytochrome P450 2C9 (Homo sapiens) (P11712 whole entry, looked up): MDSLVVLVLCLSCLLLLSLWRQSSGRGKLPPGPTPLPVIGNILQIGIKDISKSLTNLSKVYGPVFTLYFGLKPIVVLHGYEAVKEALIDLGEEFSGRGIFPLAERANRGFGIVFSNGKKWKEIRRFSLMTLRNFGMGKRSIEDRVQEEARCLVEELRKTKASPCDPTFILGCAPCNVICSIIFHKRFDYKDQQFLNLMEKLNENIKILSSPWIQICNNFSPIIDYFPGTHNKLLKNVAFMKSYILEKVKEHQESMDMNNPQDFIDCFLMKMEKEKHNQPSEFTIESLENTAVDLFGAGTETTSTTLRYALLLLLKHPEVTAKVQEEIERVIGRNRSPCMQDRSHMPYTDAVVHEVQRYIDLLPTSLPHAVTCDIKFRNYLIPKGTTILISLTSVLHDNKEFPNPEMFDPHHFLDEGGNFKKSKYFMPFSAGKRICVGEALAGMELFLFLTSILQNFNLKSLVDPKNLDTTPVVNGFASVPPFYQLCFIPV
Sequence of Cytochrome P450 2D6 (Homo sapiens) (P10635 whole entry, looked up): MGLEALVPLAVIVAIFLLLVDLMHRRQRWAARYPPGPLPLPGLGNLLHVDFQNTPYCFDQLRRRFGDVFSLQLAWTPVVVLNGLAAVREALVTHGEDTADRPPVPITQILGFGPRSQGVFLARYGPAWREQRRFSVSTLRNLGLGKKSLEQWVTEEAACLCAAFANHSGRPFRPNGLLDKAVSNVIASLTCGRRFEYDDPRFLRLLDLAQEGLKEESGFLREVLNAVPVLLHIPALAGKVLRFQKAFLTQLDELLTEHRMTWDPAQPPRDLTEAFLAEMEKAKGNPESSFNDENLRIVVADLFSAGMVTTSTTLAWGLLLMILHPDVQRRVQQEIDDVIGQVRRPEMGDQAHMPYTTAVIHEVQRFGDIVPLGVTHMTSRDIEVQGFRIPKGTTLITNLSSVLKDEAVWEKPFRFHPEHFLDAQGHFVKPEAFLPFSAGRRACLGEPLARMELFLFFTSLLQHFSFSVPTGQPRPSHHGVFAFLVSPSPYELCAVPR
Sequence of Cytochrome P450 2C19 (Homo sapiens) (P33261 whole entry, looked up): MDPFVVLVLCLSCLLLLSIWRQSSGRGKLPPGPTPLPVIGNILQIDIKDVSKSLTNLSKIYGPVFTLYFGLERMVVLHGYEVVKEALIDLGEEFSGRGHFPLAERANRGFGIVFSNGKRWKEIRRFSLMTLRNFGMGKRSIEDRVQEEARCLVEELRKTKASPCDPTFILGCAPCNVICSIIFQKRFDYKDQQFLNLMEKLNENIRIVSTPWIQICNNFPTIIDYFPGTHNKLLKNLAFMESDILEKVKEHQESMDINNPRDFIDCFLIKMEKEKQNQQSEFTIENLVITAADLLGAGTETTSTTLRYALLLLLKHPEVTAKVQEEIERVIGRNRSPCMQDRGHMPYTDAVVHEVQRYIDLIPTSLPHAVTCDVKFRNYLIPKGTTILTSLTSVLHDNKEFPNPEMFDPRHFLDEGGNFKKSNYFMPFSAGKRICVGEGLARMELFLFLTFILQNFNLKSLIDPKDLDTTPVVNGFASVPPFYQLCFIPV
Sequence of Nuclear receptor subfamily 1 group I member 2 (Homo sapiens) (O75469 whole entry, looked up): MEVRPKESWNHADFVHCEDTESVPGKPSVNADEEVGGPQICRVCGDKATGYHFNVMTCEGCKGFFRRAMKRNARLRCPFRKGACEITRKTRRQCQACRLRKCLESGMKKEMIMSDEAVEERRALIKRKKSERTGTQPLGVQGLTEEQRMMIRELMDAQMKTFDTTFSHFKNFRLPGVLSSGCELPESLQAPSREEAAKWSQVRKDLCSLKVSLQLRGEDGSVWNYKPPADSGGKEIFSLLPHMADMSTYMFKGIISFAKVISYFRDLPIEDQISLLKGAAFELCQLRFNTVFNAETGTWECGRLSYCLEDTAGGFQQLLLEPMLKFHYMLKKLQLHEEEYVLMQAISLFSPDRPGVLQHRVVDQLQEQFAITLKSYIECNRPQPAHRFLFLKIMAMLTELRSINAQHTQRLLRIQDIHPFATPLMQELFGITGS
Sequence of Cytochrome P450 1A2 (Homo sapiens) (P05177 whole entry, looked up): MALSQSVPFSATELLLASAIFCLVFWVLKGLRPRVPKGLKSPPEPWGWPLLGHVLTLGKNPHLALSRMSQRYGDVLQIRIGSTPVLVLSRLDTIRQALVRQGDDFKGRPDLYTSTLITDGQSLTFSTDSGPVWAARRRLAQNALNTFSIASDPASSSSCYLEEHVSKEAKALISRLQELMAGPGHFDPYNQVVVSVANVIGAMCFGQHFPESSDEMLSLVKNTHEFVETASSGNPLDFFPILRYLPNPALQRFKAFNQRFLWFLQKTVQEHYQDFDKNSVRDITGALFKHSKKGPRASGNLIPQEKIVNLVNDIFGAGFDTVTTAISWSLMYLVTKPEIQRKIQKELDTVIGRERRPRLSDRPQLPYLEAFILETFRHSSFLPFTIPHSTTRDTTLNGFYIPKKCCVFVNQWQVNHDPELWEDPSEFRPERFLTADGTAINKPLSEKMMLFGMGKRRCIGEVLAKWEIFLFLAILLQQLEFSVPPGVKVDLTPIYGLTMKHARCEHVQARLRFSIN
Sequence of Voltage-gated inwardly rectifying potassium channel KCNH2 (Homo sapiens) (Q12809 whole entry, looked up): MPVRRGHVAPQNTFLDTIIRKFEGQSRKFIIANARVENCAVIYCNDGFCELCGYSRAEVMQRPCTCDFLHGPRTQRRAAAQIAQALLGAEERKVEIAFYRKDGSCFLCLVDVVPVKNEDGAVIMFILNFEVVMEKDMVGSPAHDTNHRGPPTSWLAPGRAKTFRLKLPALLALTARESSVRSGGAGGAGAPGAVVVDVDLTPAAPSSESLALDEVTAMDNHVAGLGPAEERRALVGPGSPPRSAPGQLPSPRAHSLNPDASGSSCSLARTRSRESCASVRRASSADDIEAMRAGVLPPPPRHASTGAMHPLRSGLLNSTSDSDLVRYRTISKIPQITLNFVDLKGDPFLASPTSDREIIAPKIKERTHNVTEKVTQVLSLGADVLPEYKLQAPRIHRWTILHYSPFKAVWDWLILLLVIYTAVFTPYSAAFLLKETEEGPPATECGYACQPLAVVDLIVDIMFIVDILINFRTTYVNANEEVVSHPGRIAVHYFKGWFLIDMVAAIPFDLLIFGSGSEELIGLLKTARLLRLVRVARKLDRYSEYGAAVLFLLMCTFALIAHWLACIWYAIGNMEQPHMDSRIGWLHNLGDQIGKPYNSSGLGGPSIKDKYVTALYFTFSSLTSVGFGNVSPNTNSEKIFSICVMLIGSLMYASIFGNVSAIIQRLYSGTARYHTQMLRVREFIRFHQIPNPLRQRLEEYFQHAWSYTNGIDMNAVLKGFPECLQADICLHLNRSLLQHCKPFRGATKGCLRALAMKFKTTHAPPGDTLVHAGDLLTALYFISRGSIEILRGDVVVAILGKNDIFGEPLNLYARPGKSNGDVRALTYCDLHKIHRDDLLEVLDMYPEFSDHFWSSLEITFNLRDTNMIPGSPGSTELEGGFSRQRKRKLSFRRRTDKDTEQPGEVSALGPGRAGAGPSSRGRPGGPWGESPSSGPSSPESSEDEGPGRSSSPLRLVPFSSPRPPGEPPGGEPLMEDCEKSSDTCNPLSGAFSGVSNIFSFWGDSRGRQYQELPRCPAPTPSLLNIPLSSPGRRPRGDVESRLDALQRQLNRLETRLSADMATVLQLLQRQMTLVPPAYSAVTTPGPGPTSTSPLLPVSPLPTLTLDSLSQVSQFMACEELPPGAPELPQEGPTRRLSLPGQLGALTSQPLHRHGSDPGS
Sequence of Cytochrome P450 3A4 (Homo sapiens) (P08684 whole entry, looked up): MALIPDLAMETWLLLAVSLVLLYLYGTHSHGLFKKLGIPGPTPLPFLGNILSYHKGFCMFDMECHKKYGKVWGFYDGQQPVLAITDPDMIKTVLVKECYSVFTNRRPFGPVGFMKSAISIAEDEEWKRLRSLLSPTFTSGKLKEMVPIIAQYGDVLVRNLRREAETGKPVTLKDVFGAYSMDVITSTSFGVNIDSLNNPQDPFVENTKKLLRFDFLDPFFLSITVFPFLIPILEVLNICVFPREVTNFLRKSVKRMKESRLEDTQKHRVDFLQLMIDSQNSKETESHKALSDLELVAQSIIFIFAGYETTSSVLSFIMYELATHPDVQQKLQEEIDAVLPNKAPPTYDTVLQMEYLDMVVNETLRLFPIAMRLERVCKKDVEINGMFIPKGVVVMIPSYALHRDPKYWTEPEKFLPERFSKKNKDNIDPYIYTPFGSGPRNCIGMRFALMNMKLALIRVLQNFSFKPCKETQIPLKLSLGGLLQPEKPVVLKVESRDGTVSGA
Sequence of Nuclear receptor subfamily 1 group I member 2 (Rattus norvegicus) (Q9R1A7 whole entry, looked up): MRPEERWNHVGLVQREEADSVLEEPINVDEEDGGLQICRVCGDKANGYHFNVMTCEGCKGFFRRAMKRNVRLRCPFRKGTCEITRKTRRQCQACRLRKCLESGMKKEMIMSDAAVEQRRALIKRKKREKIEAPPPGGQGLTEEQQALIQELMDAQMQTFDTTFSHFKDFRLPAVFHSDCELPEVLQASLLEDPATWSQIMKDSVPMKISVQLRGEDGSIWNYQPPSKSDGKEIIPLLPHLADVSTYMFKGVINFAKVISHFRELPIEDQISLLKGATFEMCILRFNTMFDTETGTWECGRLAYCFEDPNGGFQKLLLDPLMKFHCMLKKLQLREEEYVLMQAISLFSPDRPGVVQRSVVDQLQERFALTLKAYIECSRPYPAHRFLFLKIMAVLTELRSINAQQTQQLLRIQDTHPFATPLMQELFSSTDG

ONc1ccccc1
active: Potency [11] 14 µM
inactive: outcome [1] | outcome [2] | outcome [3] | outcome [4] | outcome [5] | outcome [6] | outcome [7] | Potency [8] | outcome [9] | Potency [10] | Potency [12] | Potency [13]

CCn1cc(C(=O)O)c(=O)c2cnc(N3CCCC3)nc21
inactive: viability change, negative = cytotoxic [1] 10.1% [at 6.97 µM] | activity change, negative = cytotoxicity [2] 3.95% [at 6.97 µM] | activation [3] -0.108% [at 6.97 µM] | activity, negative = inhibition [4] 1.25% [at 4.65 µM] | activation [5] -0.507% [at 5.23 µM] | activity change, negative = cytotoxicity [6] -1.63% [at 8.39 µM] | caspase activation [7] 1.75% [at 8.39 µM] | activity change, negative = cytotoxicity [8] 1.69% [at 8.39 µM] | caspase-3/7 activation [14] 1.6% [at 8.39 µM] | activity change, negative = cytotoxicity [9] -1.49% [at 8.39 µM] | max activation [15] -0.363% | activity change, negative = inhibition [10] -1.62% [at 10.5 µM] | activity change, negative = inhibition [16] -11.6% [at 10.5 µM] | activity change, negative = inhibition [12] -5.15% [at 6.97 µM]

C/C=C(\C)C(C)=O
inactive: outcome [1] | outcome [2] | outcome [3] | outcome [4] | outcome [5] | outcome [6] | outcome [7] | Potency [8] | outcome [9] | Potency [17] | Potency [18] | Potency [12] | Potency [13]

CCCCCCC1(C)CCC(=O)O1 (stereo not given)
inactive: outcome [1] | outcome [2] | outcome [3] | outcome [4] | outcome [5] | outcome [6] | outcome [7] | Potency [8] | outcome [14] | outcome [9] | Potency [17] | Potency [13]

O=C(O)CNC(=O)CNC(=O)CNC(=O)CSC(=O)c1ccccc1
inactive: outcome [1] | outcome [2] | outcome [3] | outcome [4] | outcome [5] | outcome [6] | outcome [7] | outcome [9] | Potency [17] | Potency [10] | Potency [16] | Potency [18] | Potency [12] | Potency [13]

CC(C)COC(=O)c1ccccc1
inactive: outcome [1] | outcome [2] | outcome [3] | outcome [4] | outcome [5] | outcome [6] | outcome [7] | Potency [8] | outcome [14] | outcome [9] | Potency [17] | Potency [16] | Potency [18] | Potency [12] | Potency [13]

Cc1ccccc1C(N)=O
inactive: outcome [1] | outcome [2] | outcome [3] | outcome [4] | outcome [5] | outcome [6] | outcome [7] | Potency [8] | outcome [14] | outcome [9] | Potency [17] | Potency [18] | Potency [12] | Potency [13]

O=C(O)CSCC(=O)NC1CCSC1=O (stereo not given)
inactive: outcome [1] | outcome [2] | outcome [3] | outcome [4] | outcome [5] | outcome [6] | outcome [7] | Potency [8] | outcome [14] | outcome [9] | Potency [17] | Potency [16] | Potency [11] | Potency [13]

CC1=NN(c2ccc(S(=O)(=O)O)cc2)C(=O)C1
inactive: outcome [1] | outcome [2] | outcome [3] | outcome [4] | outcome [5] | outcome [6] | outcome [7] | Potency [8] | outcome [9] | Potency [17] | Potency [10] | Potency [18] | Potency [11] | Potency [12] | Potency [13]
active: Potency [16] 79.6 µM

Reference: PubChem BioAssay (Tox21)
